B1: PhoQ; a variant is named by its letters at X, in order, P23837 (parent)
chain: MKKLLRLFFPLSLRVRFLLATAAVVLVLSLAYGMVALIGYSVSFDKTTFRLLRGESNLFYTLAKWENNKLHVELPENIDKQSPTMTLIYDENGQLLWAQRDVPWLMKMIQPDWLKSNGFHEIEADVNDTSLLLSGDHSIQQQLQEVREDDDDAEMTHSVAVNVYPATSRMPKLTIVVVDTIPVELKSSYMVWSWFIYVLSANLLLVIPLLWVAAWWSLRPIEALAKEVRELEEHNRELLNPATTRELTSLVRNLNRLLKSERERYDKYRTTLTDLTHSLKTPLXXLQXXLRSLRSEKMSVSDAEPVMLEQISRISQQIGYYLHRASMRGGTLLSRELHPVAPLLDNLTSALNKVYQRKGVNISLDISPEISFVGEQNDFVEVMGNVLDNACKYCLEFVEISARQTDEHLYIVVEDDGPGIPLSKREVIFDRGQRVDTLRPGQGVGLAVAREITEQYEGKIVAGESMLGGARMEVIFGRQHSAPKDE

In all, about 140,000 sequences were measured (“enrichment ratio after two sorts for PhoP signalling”: median about 0, highest 2% from about 11 on). This is one part of a sample in which the highest values are shown more often than they occur. Where only a bound is given, the exact number is not on record here.

In the assay the parent is B1. As to the kind of experiment: enrichment ratio after two sorts for PhoP signalling (ratio (wild type AVST 3.29)); higher = more functional. The settings on record: with PhoP (E. coli).
Regarding QMSW, the enrichment ratio is at most 0.25.

With ACGY, the enrichment ratio is at most 0.25.

For ACLY, the enrichment ratio amounted to 15.2.

ACNY: the enrichment ratio came to 0.855.

On to WFSN, for which the enrichment ratio is at most 0.25.

Consider ISKP, for which the enrichment ratio is at most 0.25.

In the case of LFTC, the enrichment ratio is at most 0.25.

Consider AIVC, for which the enrichment ratio came to 19.1.

Regarding WIVC, the enrichment ratio is at most 0.25.

Consider KKVC, for which the enrichment ratio was at most 0.25.

Turning to AIVG, the enrichment ratio amounted to 7.78.

As to AKVC, the enrichment ratio is 15.3.

With AKVG, the enrichment ratio was at most 0.25.

Regarding VMGF, the enrichment ratio was at most 0.25.

On to TSMG, for which the enrichment ratio came out at 13.

In the case of FSQV, the enrichment ratio is at most 0.25.

In the case of KSMG, the enrichment ratio is at most 0.25.

Take TSMS: the enrichment ratio came out at 26.4.

For the variant TSMD, the enrichment ratio came out at 10.7.

For the variant LCWG, the enrichment ratio is at most 0.25.

With KSMS, the enrichment ratio is at most 0.25.

Regarding MMWG, the enrichment ratio is at most 0.25.

Take FSMS: the enrichment ratio is 1.68.

Take TSQV: the enrichment ratio stood at 12.2.

On to TSWG, for which the enrichment ratio came out at 16.6.

KSQV: the enrichment ratio was at most 0.25.

As to EDGN, the enrichment ratio was at most 0.25.

For the variant WMLF, the enrichment ratio was at most 0.25.

For the variant DHGA, the enrichment ratio is at most 0.25.

In the case of GPST, the enrichment ratio is at most 0.25.

Turning to FTYH, the enrichment ratio is at most 0.25.

In the case of IRVV, the enrichment ratio is at most 0.25.

DYPQ: the enrichment ratio was at most 0.25.

As for EQAY, the enrichment ratio was at most 0.25.

As to NSWL, the enrichment ratio came to 1.26.

WSSA: the enrichment ratio is at most 0.25.

Take FRMR: the enrichment ratio was at most 0.25.

As to TSMI, the enrichment ratio is 23.

For KSMI, the enrichment ratio was at most 0.25.

For KSMV, the enrichment ratio was at most 0.25.

For TSMW, the enrichment ratio was at most 0.25.

Consider TSMV, for which the enrichment ratio worked out at 19.3.

On to FSMV, for which the enrichment ratio came to 9.33.

In the case of RCKQ, the enrichment ratio was at most 0.25.

For the variant VMWK, the enrichment ratio is at most 0.25.

Turning to AQIM, the enrichment ratio was 2.44.

In the case of MGDY, the enrichment ratio was at most 0.25.

Turning to MGFS, the enrichment ratio was found to be 2.82.

Consider MGWC, for which the enrichment ratio stood at 32.1.

Consider MGNS, for which the enrichment ratio was at most 0.25.

Turning to MGFA, the enrichment ratio amounted to 3.62.

Regarding MGLC, the enrichment ratio came out at 19.1.

Take QRLC: the enrichment ratio was at most 0.25.

Regarding MGFC, the enrichment ratio came out at 14.4.

In the case of MLWC, the enrichment ratio is at most 0.25.

Regarding IHNL, the enrichment ratio is at most 0.25.

In the case of VPHV, the enrichment ratio is at most 0.25.

For QVMI, the enrichment ratio was at most 0.25.

Turning to QDPG, the enrichment ratio was at most 0.25.

For LMRT, the enrichment ratio is at most 0.25.

For HNWM, the enrichment ratio was at most 0.25.

Consider KYAN, for which the enrichment ratio was at most 0.25.

Regarding SIWN, the enrichment ratio was determined as 4.21.

NSAN: the enrichment ratio was at most 0.25.

Take PLAN: the enrichment ratio was at most 0.25.

On to SRAN, for which the enrichment ratio was at most 0.25.

On to SIAN, for which the enrichment ratio came to 22.8.

Consider SLAN, for which the enrichment ratio was 13.8.

For SFAN, the enrichment ratio was at most 0.25.

As to TLAN, the enrichment ratio was 12.5.

On to KSAN, for which the enrichment ratio is at most 0.25.

For the variant SSAN, the enrichment ratio is 12.6.

Take VLAN: the enrichment ratio was at most 0.25.

On to AYNP, for which the enrichment ratio was at most 0.25.

MNQS: the enrichment ratio was at most 0.25.

In the case of QHYQ, the enrichment ratio was at most 0.25.

With KQAN, the enrichment ratio was at most 0.25.

For SAQN, the enrichment ratio was at most 0.25.

On to SAAN, for which the enrichment ratio worked out at 11.7.

Turning to IPYG, the enrichment ratio is at most 0.25.

MDSP: the enrichment ratio amounted to 1.12.

For NDLM, the enrichment ratio was at most 0.25.

For MPWY, the enrichment ratio was at most 0.25.

On to YTWY, for which the enrichment ratio was at most 0.25.

Take TTWY: the enrichment ratio turned out to be 14.

For the variant MMWF, the enrichment ratio is at most 0.25.

Regarding YTWF, the enrichment ratio was at most 0.25.

As to MTWY, the enrichment ratio is 21.6.

In the case of MTWI, the enrichment ratio is 10.2.

LTWY: the enrichment ratio was found to be 2.54.

Regarding MTWF, the enrichment ratio worked out at 11.8.

On to REII, for which the enrichment ratio was at most 0.25.

Regarding QNIY, the enrichment ratio is at most 0.25.

On to RKGF, for which the enrichment ratio was at most 0.25.

As for RLAG, the enrichment ratio was at most 0.25.

For LLSD, the enrichment ratio is at most 0.25.

KHVD: the enrichment ratio was at most 0.25.

In the case of WVTG, the enrichment ratio was at most 0.25.

On to WRYK, for which the enrichment ratio was at most 0.25.

As for DWAR, the enrichment ratio was at most 0.25.

In the case of DQSP, the enrichment ratio was at most 0.25.

Consider HHVS, for which the enrichment ratio was at most 0.25.

For HLFA, the enrichment ratio is at most 0.25.

As to TIAG, the enrichment ratio stood at 21.3.

Take AKAG: the enrichment ratio is at most 0.25.

As for KKAG, the enrichment ratio was at most 0.25.

Consider TIFG, for which the enrichment ratio is at most 0.25.

Turning to AIAG, the enrichment ratio amounted to 12.5.

On to WIAG, for which the enrichment ratio was at most 0.25.

For EQNT, the enrichment ratio is at most 0.25.

As to MHNT, the enrichment ratio is at most 0.25.

Consider ITTY, for which the enrichment ratio is at most 0.25.

Regarding NVHV, the enrichment ratio is at most 0.25.

For the variant FVHV, the enrichment ratio was 12.9.

On to YTQV, for which the enrichment ratio was at most 0.25.

Turning to STQV, the enrichment ratio stood at 2.63.

On to TTIV, for which the enrichment ratio was 0.549.

As to TTPV, the enrichment ratio is at most 0.25.

Take YTHV: the enrichment ratio was at most 0.25.

Turning to FSHV, the enrichment ratio is at most 0.25.

With TTHV, the enrichment ratio was 14.6.

As to TTMV, the enrichment ratio stood at 28.9.

Consider FDHV, for which the enrichment ratio is at most 0.25.

Consider TTQV, for which the enrichment ratio amounted to 16.2.

On to SKAG, for which the enrichment ratio was at most 0.25.

With TMDC, the enrichment ratio was at most 0.25.

Take CSSV: the enrichment ratio was determined as 0.253.

On to LKSK, for which the enrichment ratio is at most 0.25.

With QYAS, the enrichment ratio is at most 0.25.

Regarding DYQS, the enrichment ratio is at most 0.25.

On to HVFV, for which the enrichment ratio was at most 0.25.

VSIQ: the enrichment ratio was at most 0.25.

In the case of RGHV, the enrichment ratio is at most 0.25.

Take GGHV: the enrichment ratio was at most 0.25.

With TGHV, the enrichment ratio amounted to 16.1.

As to YHQM, the enrichment ratio was at most 0.25.

Take DRRP: the enrichment ratio is at most 0.25.

Take ARSC: the enrichment ratio is at most 0.25.

With AKSC, the enrichment ratio worked out at 23.2.

ANSC: the enrichment ratio turned out to be 11.9.

Consider TKSC, for which the enrichment ratio stood at 5.09.

Turning to ADSC, the enrichment ratio is at most 0.25.

ANSK: the enrichment ratio was at most 0.25.

For the variant VIHS, the enrichment ratio was at most 0.25.

With QISE, the enrichment ratio was at most 0.25.

With IIPR, the enrichment ratio is at most 0.25.

With TIIG, the enrichment ratio was at most 0.25.

On to QQWT, for which the enrichment ratio is at most 0.25.

Consider QRWT, for which the enrichment ratio is at most 0.25.

Turning to QLWT, the enrichment ratio was at most 0.25.

Consider TPWT, for which the enrichment ratio was at most 0.25.

With QIWT, the enrichment ratio stood at 20.8.

As for MPWT, the enrichment ratio was at most 0.25.

LCWT: the enrichment ratio was at most 0.25.

Consider QEWT, for which the enrichment ratio was determined as 11.3.

Take MMWT: the enrichment ratio is at most 0.25.

TSWT: the enrichment ratio stood at 13.4.

For the variant MEWT, the enrichment ratio is 34.7.

Take MKWT: the enrichment ratio is at most 0.25.

Source of the values: a collection of fitness landscapes (doi:10.1126/science.1257360).
